High-throughput results deposited in PubChem by several laboratories.
APP 5'UTR act: activators of APP 5'UTR luciferase reporter, primary screen, SH-SY5Y cells | activation, % at 2 µM | 190,000 compounds, 1% hits | SH-SY5Y APP 5'UTR luciferase reporter, luminescence; zero percent = DMSO vehicle wells;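 active = activation above a set limit, based on mean plus 3 SD of controls, cut at about 140% in these data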
hgDAF-12 ag: H. glycines DAF-12 receptor agonists, primary screen, cell-based, luminescence, HEK293, GAL4 fusion, UAS-luciferase | Nuclear hormone receptor DAF-12 (Heterodera glycines), GAL4 fusion | HEK293 GAL4-hgDAF12 UAS-luciferase reporter, agonist luminescence; normalized to butyrate control | activation, % at 6.8 µM | 370,000 compounds, 1.8% hits | AID 687014, 2013;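 active = activation above a cutoff set at the mean of all screened compounds plus 3 SD, cut at about 10% in these data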
ssDAF-12 act: S. stercoralis DAF-12 nuclear receptor activators, primary screen, cell-based, luminescence, HEK293, GRIP1 co-expression, lit1-tk-luc | Nuclear hormone receptor DAF-12 (Strongyloides stercoralis) | HEK293 ssDAF-12/GRIP1 lit1-tk-luc reporter; % of 3 µM dafachronic acid response | activation, % at 6.8 µM | 370,000 compounds, 1% hits | AID 652126, 2013;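 active = activation above the mean over all tested compounds plus 3 SD, cut at about 0.9% in these data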
hcDAF-12 act: H. contortus DAF-12 nuclear receptor activators, primary screen, cell-based, luminescence, HEK293, lit1-tk-luc reporter | AID 652067, 2013 | HEK293 hcDAF-12 lit1-tk-luc reporter; 0% DMSO, 100% Δ7-dafachronic acid | activation, % at 6.8 µM | 370,000 compounds, 1.4% hits;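 active = activation above the mean of all tested compounds plus 3 SD, cut at about 5.5% in these data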
NF-kB neuron act: activators of NF-kB expression in neurons, primary screen, cell-based, HTS; human neuronal cells, NF-kB reporter expression; active compounds read high; fold change at 12.5 µM; 190,000 compounds, 1.6% hits; AID 1239, 2008; in the data active = fold change above about 3.3
Large screens that a line does not name were inactive. An excerpt weighted towards active compounds, which were near 3.4% of everything screened.

Oc1c(C=Nc2cccnc2)sc2ccccc12	none
Cc1ccc(C2C=C(c3ccccc3)Nc3ncnn32)cc1 (stereo not drawn)	none (no result: APP 5'UTR act, NF-kB neuron act)
O=C(NCCCN1CCCC1=O)c1cc2nc(-c3ccco3)cc(C(F)(F)F)n2n1	ssDAF-12 act 1.0 (no result: APP 5'UTR act, NF-kB neuron act)
COc1ccc(-c2cc(C(=O)N/N=C/C(C)=C\c3ccco3)[nH]n2)cc1	none (no result: APP 5'UTR act, NF-kB neuron act)
COc1ccc(-n2c(N)c(C#N)c3ccc([N+](=O)[O-])cc3c2=O)cc1	none
Cc1ccc(C(=O)NC2CCCCN(Cc3ccccc3C)C2=O)cc1 (stereo not drawn)	none (no result: APP 5'UTR act, NF-kB neuron act)
CC(C)(C)CN1CCN(Cc2cc3ccccc3[nH]2)CC1CCO (stereo not drawn)	hcDAF-12 act 6.3 (no result: APP 5'UTR act, NF-kB neuron act)
CC(C)Oc1cccc(-c2n[nH]c(=S)n2N=Cc2ccc(OCc3ccccc3)cc2)c1	none (no result: APP 5'UTR act, NF-kB neuron act)
CCCc1cc(C(=O)Nc2ccc(F)cc2F)no1	hgDAF-12 ag 13
FC(F)(F)c1ccc(Cn2ccc3ccc(-c4ccc5ccn(Cc6ccccc6)c5c4)cc32)cc1	none (no result: APP 5'UTR act, NF-kB neuron act)
COCCCNCCOCCOc1ccc(C)cc1Br	hcDAF-12 act 5.7
Cc1cccc(NC(=S)N(CCN(C)C)Cc2cc3cccc(C)c3[nH]c2=O)c1	none
O=C(NCCc1ccccc1)c1nc(-c2cccs2)no1	hgDAF-12 ag 11
O=c1c2cc(N3CCOCC3)ccc2[nH]c(=S)n1CCCN1CCCCCC1	none
CCOc1ccc(-c2nnc(-c3cccs3)o2)cc1OCC	none
CC(=O)Nc1cc2c(ccc3ccccc32)oc1=O	none
Fc1ccc2[nH]c3c(Cl)ncnc3c2c1	ssDAF-12 act 1.0
CCOc1cccc(C(=O)NC(=S)Nc2cccnc2)c1	none
O=C(N/N=C1\CCc2ccccc21)c1ccccc1O	hcDAF-12 act 6.1, NF-kB neuron act 3.8
N[C@H](C(=O)N[C@@H](Cc1ccccc1)C(=O)N1CCC2CCN(S(=O)(=O)c3ccccc3)CC21)c1ccccc1 (stereo partly drawn)	hgDAF-12 ag 17 (no result: APP 5'UTR act, NF-kB neuron act)
CC(Cc1cccs1)NC(=O)c1cccs1 (stereo not drawn)	none
COc1ccc(-c2c(C(=O)c3ccccc3)[nH]c(N)c2C(=O)c2c[nH]c3ccccc23)cc1OC	none (no result: APP 5'UTR act, NF-kB neuron act)
CCc1c(C(=O)C(C)O)c2n3c1CCC[C@@H]3CC2 (stereo partly drawn)	none (no result: APP 5'UTR act, NF-kB neuron act)
O=C(NCCc1ccccc1)OCc1cn(-c2ccccc2Cl)nn1	none (no result: APP 5'UTR act, NF-kB neuron act)
COC(=O)c1n[nH]c2ccccc12	ssDAF-12 act 1.0, hcDAF-12 act 6.2
Cc1ccc2c(c1)C1CS(=O)(=O)N(Cc3ccccc3)CN1C2 (stereo not drawn)	none (no result: APP 5'UTR act, NF-kB neuron act)
O=C(NCCn1ccc2ccccc21)c1ccc2c(c1)OCO2	APP 5'UTR act 150, NF-kB neuron act 5.7
C[C@H]1COc2cc(N3CCCC3)ccc2S(=O)(=O)N1C	none (no result: APP 5'UTR act, NF-kB neuron act)
CC(C)(C)c1ccc(-c2nnc(SCC(=O)Nc3ccc4c(c3)OCCO4)n2-c2ccc(Cl)cc2)cc1	none (no result: APP 5'UTR act, NF-kB neuron act)
CC(=O)N1C[C@@H](c2c[nH]c3ccccc23)C=C[C@H]1C(=O)NS(=O)(=O)c1ccc(C)cc1	none (no result: APP 5'UTR act, NF-kB neuron act)
Cc1ccc(-c2nnc(-c3ccc(Br)cc3)o2)o1	NF-kB neuron act 3.8
O=C(Nc1ccc(-c2cn3ccccc3n2)cc1)c1ccco1	hgDAF-12 ag 12
Cc1ccccc1Cn1nnc(-c2cccc(C(=O)O)c2)n1	hgDAF-12 ag 12
N/C(=N\OC(=O)COc1ccc2ccccc2c1)c1ccccn1	none
Cc1ccnc(NS(=O)(=O)c2ccc(NC(=O)c3ccc([N+](=O)[O-])s3)cc2)n1	NF-kB neuron act 5.7
Cc1nc2ccccc2nc(C)c1=NOCc1ccc(C#N)cc1	hgDAF-12 ag 11
Cc1nc2ccc3nc(NC(=O)C4COc5ccccc5O4)sc3c2s1 (stereo not drawn)	none
O=[N+]([O-])c1cccc(/C=N/Nc2nccnc2Cl)c1	none
O=C(N/N=C1\CCCCc2ccccc21)c1ccccn1	hgDAF-12 ag 12
Cc1ccc(S(=O)(=O)n2ccc(-c3c(-c4ccccc4)noc3C)n2)cc1	none (no result: APP 5'UTR act, NF-kB neuron act)
NC(N)=N/N=C/c1ccc(OCc2ccc(Cl)cc2)cc1	hgDAF-12 ag 13, NF-kB neuron act 6
COc1cc(/C=N/N=C(\N)c2nonc2N)cc(OC)c1O	hgDAF-12 ag 13 (no result: APP 5'UTR act, NF-kB neuron act)
O=C1c2ccccc2C(=O)c2cc(NC(=O)C3CC3)ccc21	APP 5'UTR act 139, NF-kB neuron act 4.5
COc1cc(C(=O)Nc2c(C(=O)O)[nH]c3ccc(C)cc23)cc(OC)c1OC	hcDAF-12 act 6.1 (no result: APP 5'UTR act, NF-kB neuron act)
CCOC(=O)c1nn(-c2ccc3c(c2)OCCO3)cc1O	APP 5'UTR act 157.8, hgDAF-12 ag 12.9
Cn1cnc2cc(NC(=O)c3ccc(Cl)cc3)ccc21	hgDAF-12 ag 12, NF-kB neuron act 5
COC(=O)CCN(C1CCCCC1)S(=O)(=O)c1ccc(S(=O)(=O)N2CCCCC2)cc1	hcDAF-12 act 5.8
O=C(COc1ccc2ccccc2c1Br)NC(=S)Nc1cccc(CO)c1	hgDAF-12 ag 11
Clc1ccc(CN2CCN(N=Cc3cccc(OCc4ccccc4)c3)CC2)cc1	none (no result: APP 5'UTR act, NF-kB neuron act)
Oc1ccc(C2CNCc3sccc32)cc1O (stereo not drawn)	ssDAF-12 act 1.0 (no result: APP 5'UTR act, NF-kB neuron act)
Cc1ccccc1OCC(=O)Nc1cccc(C(=O)O)c1	hgDAF-12 ag 11, NF-kB neuron act 9
C=CCn1nc([N+](=O)[O-])nc1Sc1cccc2cccnc12	NF-kB neuron act 3.5 (no result: hgDAF-12 ag, ssDAF-12 act, hcDAF-12 act)
Nc1nc2ccc(C(=O)Nc3ccc(N4CCOCC4)cc3)cc2s1	none (no result: APP 5'UTR act, NF-kB neuron act)
COc1cccc(-n2nnc3c(=O)n(CC(=O)N4CCC(Cc5ccccc5)CC4)cnc32)c1	ssDAF-12 act 1.2
CC(Cc1cccs1)NC(=O)Nc1ccc([N+](=O)[O-])cc1 (stereo not drawn)	hgDAF-12 ag 13
O=C(CNC(=O)c1ccc(Cl)cc1)OCc1nc2ccccc2s1	hcDAF-12 act 6.2
Oc1c(C=Nc2ccccc2)sc2ccccc12	NF-kB neuron act 4.6
CCCCCN1CCCCC(NC(=O)c2ccccc2C)C1=O (stereo not drawn)	none (no result: APP 5'UTR act, NF-kB neuron act)
Cc1ccc2[nH]c(=O)c(C3C(C#N)=C(N)Oc4c3ccc3cccnc43)cc2c1 (stereo not drawn)	ssDAF-12 act 1.1
COc1ccc(-n2c(O)c(C=NCc3ccccn3)c3ccccc3c2=O)c(OC)c1	hcDAF-12 act 6.1 (no result: APP 5'UTR act, NF-kB neuron act)
O=C(COC(=O)c1ccccn1)c1cccc(Br)c1	none (no result: APP 5'UTR act, NF-kB neuron act)
Cc1ccc(Nc2nnc(SCC(=O)Nc3ccccc3[N+](=O)[O-])s2)cc1	none
O=C(NC1CC1)c1cccc(-c2cncc3nccn23)c1	none (no result: APP 5'UTR act, NF-kB neuron act)
O=C(Nc1ccc(-c2noc(CCc3ccccc3)n2)cc1)c1ccco1	APP 5'UTR act 173, NF-kB neuron act 3.9
COc1ccc(NC(=O)C(c2ccccc2F)n2c(=O)c(-c3cc4ccccc4[nH]3)nc3ccccc32)cc1 (stereo not drawn)	hgDAF-12 ag 12.2 (no result: APP 5'UTR act, NF-kB neuron act)
Cc1ccc(-c2[nH]n3c(=O)c4c(nc3c2C)CCCC4)cc1	none
COc1ccc(CN2CN3Cc4ccccc4C3CS2(=O)=O)cc1 (stereo not drawn)	none (no result: APP 5'UTR act, NF-kB neuron act)
O=C1Nc2ccccc2N(O)N1c1ccc(Cl)cc1	none
O=c1cc(N2CCN(c3cccc(C(F)(F)F)c3)CC2)[nH]c(=O)n1C1CCCCC1	none (no result: APP 5'UTR act, NF-kB neuron act)
